# Assay results taken from paper PMC4336329 (PLoS ONE, 2015).
# Hit rate of the full screen: of about 310,000 compounds, about 14,000 (4.5%) showed an effect of 50% or more. The effect is printed as a negative number. Many of the other results were omitted from the sample, so strong results are more common in it than they were.
# Target: human ether-à-go-go-related gene (hERG) potassium channel (human, UniProt Q12809)
# Experiment: primary screen, population patch clamp on CHO cells stably expressing hERG; higher = less effect of the substance
# 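Further: peak tail current of the secondary pulse compared with the same well before compound.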
# Sequence of human ether-à-go-go-related gene (hERG) potassium channel (Q12809 whole entry, looked up): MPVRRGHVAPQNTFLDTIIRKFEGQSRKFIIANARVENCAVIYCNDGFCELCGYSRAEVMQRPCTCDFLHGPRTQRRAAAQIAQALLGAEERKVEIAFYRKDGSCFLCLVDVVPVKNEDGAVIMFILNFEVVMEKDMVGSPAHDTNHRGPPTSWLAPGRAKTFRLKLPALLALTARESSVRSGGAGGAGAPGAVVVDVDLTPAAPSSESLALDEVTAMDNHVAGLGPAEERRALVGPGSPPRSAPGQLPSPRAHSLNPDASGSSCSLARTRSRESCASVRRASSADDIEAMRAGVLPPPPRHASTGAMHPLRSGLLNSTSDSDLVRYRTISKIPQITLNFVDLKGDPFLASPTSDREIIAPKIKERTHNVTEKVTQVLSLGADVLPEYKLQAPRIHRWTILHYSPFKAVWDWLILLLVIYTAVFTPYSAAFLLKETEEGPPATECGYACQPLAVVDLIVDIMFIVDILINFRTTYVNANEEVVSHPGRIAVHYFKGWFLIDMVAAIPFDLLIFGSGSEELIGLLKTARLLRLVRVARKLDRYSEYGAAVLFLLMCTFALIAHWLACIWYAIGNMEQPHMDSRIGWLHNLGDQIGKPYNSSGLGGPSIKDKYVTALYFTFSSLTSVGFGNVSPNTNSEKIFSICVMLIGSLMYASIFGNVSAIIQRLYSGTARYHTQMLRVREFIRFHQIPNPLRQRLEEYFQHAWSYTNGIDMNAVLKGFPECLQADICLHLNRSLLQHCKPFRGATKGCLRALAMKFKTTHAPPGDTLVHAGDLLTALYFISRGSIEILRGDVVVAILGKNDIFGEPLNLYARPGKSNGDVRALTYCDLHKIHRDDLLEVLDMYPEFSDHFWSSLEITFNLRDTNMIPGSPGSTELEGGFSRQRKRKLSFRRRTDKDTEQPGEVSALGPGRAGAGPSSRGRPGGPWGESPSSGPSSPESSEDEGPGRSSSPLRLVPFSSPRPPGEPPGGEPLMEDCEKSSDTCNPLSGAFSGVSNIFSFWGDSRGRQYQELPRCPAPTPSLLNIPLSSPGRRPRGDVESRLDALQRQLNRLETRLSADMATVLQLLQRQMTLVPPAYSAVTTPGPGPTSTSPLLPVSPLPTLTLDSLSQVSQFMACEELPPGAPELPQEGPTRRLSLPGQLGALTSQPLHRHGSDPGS
row,SMILES,"hERG current change (%, negative = inhibition) at 10uM"
1,COc1cc(CNn2c(C)n[nH]c2=S)cc(Cl)c1OCc1ccc(F)cc1,14.4%
2,CCOC(=O)c1oc2ccc(OC)cc2c1NC(=O)CN1CCN(C)CC1.Cl,-5.54%
3,O=C(CCS(=O)(=O)Cc1ccccc1)N1CCN(Cc2ccccc2)CC1,-22.1%
4,CC(C)CNc1nc(NC(C)(C)C)nc(Oc2ccc(=O)[nH]n2)n1,9.66%
5,CCn1c(SCC(=O)Nc2cc(C)c(Cl)cc2OC)nnc1-c1ccco1,-4.93%
6,Cc1ccc(-n2nnnc2Sc2nc([N+](=O)[O-])nn2C)c(C)c1,-27.6%
7,COC(=O)C1=C(c2ccc(S(C)(=O)=O)cc2)C[C@@H]2CC[C@H]1N2C(=O)NCc1ccc(C(F)(F)F)cc1,-59.3%
8,Cc1ccc(Cn2cc(S(=O)(=O)c3ccc(C(C)C)cc3)c(=O)c3cc4c(cc32)OCO4)cc1,-8.58%
9,O=[N+]([O-])c1ccc(CN2CCN(c3ccc(Cl)cc3)CC2)o1,-2.29%
10,C=CCN(CC=C)C(=S)NC(=O)c1ccc(OC)c(Br)c1,5.1%
11,CCOC(=O)N1CCN(C(=O)/C(=C/c2ccc(OC)cc2)NC(=O)c2ccccc2)CC1,-68.4%
12,O=C1N=C(N2CCOCC2)S/C1=C/c1cccs1,-5.52%
13,CC(C)[C@@H](C(=O)NC1CCCC1)N1C(=O)N2CCc3c([nH]c4ccccc34)[C@@]2(C)C1=O,-12.4%
14,C=CCn1c(SCC(=O)NCC(c2ccccc2)N(C)C)nnc1C1CCCCC1 (stereo not drawn),8.62%
15,CCN(CC(=O)Nc1ccc2c(c1)OCCO2)C(=O)CSCC(=O)Nc1ccc(C)cc1,-31.1%
16,CCN1C(=O)C(CC(=O)NCCc2ccccc2)N(NC(=O)c2cccnc2)C1=S (stereo not drawn),-21.1%
17,CC(C)C(=O)Nc1ccc(S(=O)(=O)N2CCC(c3nc4ccccc4[nH]3)CC2)cc1,-42.7%
18,COc1ccc(-c2[nH]ncc2CNC(C)CCn2cccn2)cc1F (stereo not drawn),-2.23%
19,O=C(NCc1ccco1)C1CCCN(S(=O)(=O)c2ccc(Cl)cc2)C1 (stereo not drawn),-13.2%
20,O=C(Nc1ccc(Cl)cc1)N(C1=NCCC1)c1ccc(OC(F)F)cc1,-8.02%
21,CCOC(=O)C1(Cc2ccccc2Cl)CCN(C(=O)CN2CCOC2=O)CC1,8.88%
22,COc1ccc(Cl)cc1NC(=O)CN1CCN(S(=O)(=O)N2CCCCC2)CC1,-9.48%
23,CCOC(=O)N1CCC(N2C(=O)c3ccccc3C2Nc2ccc3c(c2)OCCO3)CC1 (stereo not drawn),-7.43%
24,O=C(/C=C/c1cccc(F)c1)NC1CCN(Cc2ccccc2)CC1,-70.6%
25,COC(=O)C1CC(=O)N(Cc2ccccc2)C1 (stereo not drawn),23.4%
26,COc1cc(OC)c(CN2CCC(Cc3ccccc3)CC2)cc1Br,-70.9%
27,COc1cc(CNC(C)c2ccccc2)cc(Cl)c1OCC(=O)Nc1ccccc1.Cl (stereo not drawn),9.86%

row,SMILES,"hERG current change (%, negative = inhibition) at 10uM"
1,C=CCOc1ccc(CNn2cn[nH]c2=S)cc1OCC,12.7%
2,Cc1ccc(-n2cnc3scc(-c4cccs4)c3c2=O)cc1,3.67%
3,Cc1ccc(NCC(=O)N/N=C/c2ccc(OC(=O)c3ccco3)cc2)cc1,1.76%
4,Cc1[nH]nc(N2CCCCC2)c1[N+](=O)[O-],-6.37%
5,COc1ccc(C(=O)NC(=S)Nc2ccc3[nH]c(=O)[nH]c3c2)c(OC)c1,5.35%
6,O=C(OCc1ccccc1Cl)C1CC(=O)N(Cc2ccco2)C1 (stereo not drawn),11.4%
7,CCOC(=O)C1(Cc2ccc(Cl)cc2)CCN(C(=O)c2cnc(C)cn2)CC1,-57.1%
8,COc1ccc(C(c2nnnn2Cc2cccs2)N2CCN(c3ccccc3F)CC2)cc1 (stereo not drawn),4.04%
9,CCOC(=O)C(NCCCCl)c1ccccc1 (stereo not drawn),2.53%
10,C/C=C/c1ccc(OCC(O)CNCCc2ccc(OC)cc2)c(OC)c1.O=C(O)C(=O)O (stereo not drawn),-73.4%
11,O=C(NC1CCCCC1)c1ccccc1NC(=O)C1CC(=O)N(c2ccccc2)C1 (stereo not drawn),-76.8%
12,CCSc1ccccc1C(=O)NCCCn1ccnc1,10.2%
13,O=C1c2ccccc2-c2ncnc3c(N4CCOCC4)cc(N4CCOCC4)c1c23,-60%
14,O=C(COC(=O)c1ccccc1)Nc1cccc(S(=O)(=O)N2CCOCC2)c1,-26.5%
15,Cc1ccc(CN2C3=NCCCN3c3ccccc32)cc1.Cl,-61.2%
16,CCOc1cc2c(cc1OCC)C(c1ccc(OC)cc1)N(c1ccccc1)C(=O)C2 (stereo not drawn),-57.5%
17,O=C(COC(=O)c1cccnc1Nc1ccccc1F)NC1CC1,-0.164%
18,CC(=O)c1sc2nc(-c3ccco3)ccc2c1N,0.505%
19,CCOc1ccccc1NC(=O)C(OC(=O)C1CC1)c1ccccc1 (stereo not drawn),-10.3%
20,CCCN1C(=O)COc2ccc(C(=O)c3ccccc3C(=O)O)cc21,17.7%
21,COc1ccc(CCC(=O)N(C)CC(=O)Nc2ccc(Cl)c(C(F)(F)F)c2)cc1,22.2%
22,O=C(c1cccc(Cl)c1)N1CCN(Cc2ccc3c(c2)OCO3)CC1,-16.6%
23,NC(=O)[C@@H]1CC2(CC(c3cccc(NC(=O)COc4ccc(Cl)cc4)c3)=NO2)CN1C(=O)COc1ccc(Cl)cc1 (stereo partly drawn),-29.4%
24,CCCCCN(C(=O)CCC(=O)OCC(=O)c1ccc(CCC)cc1)c1c(N)n(CCCC)c(=O)[nH]c1=O,-61.5%
25,CCN(CC)c1ccc(NC(=O)CN2CCN(CC(=O)Nc3ccccc3OC)CC2)cc1,-26.9%
26,CC1Cc2cc(/C(O)=C3\C(=O)C(=O)N(CCN(C)C)C3c3ccccc3F)ccc2O1 (stereo not drawn),2.94%
27,CCc1ccc(OCC(=O)NCCN(C)C)c(Br)c1,-58.4%
